From PubChem BioAssay AID1233 (SRMLSC, 2008)
Measured potencies and affinities stand elsewhere. Active and inactive are the calls of the source.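 How the source made its calls: active means a dose-response curve fit returns a half-maximal inhibitory concentration, extrapolated values included; inactive means the fit returns no such concentration.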

target: HMG-CoA reductase [Enterococcus faecalis] (UniProt Q9FD70); assay: class II HMG-CoA reductase inhibition potency – biochemical, Enterococcus faecalis, confirmation (AID 1233); details: purified E. faecalis HMGR, NADPH absorbance 340 nm kinetics; series mostly up to 100 µM

outcome, inactive:
COc1cc2c(cc1OC)CN(C(C)C(=O)N1CCc3ccccc31)CC2 (stereo not drawn)
CC(C)OCCCNC(=O)Nc1cccc2ccccc12
O=C(CCn1cnnn1)Nc1ccc(Cl)c(Cl)c1
O=C(NCC(=O)N(Cc1cccs1)C(C(=O)NC1CCCC1)c1ccncc1)c1ccco1 (stereo not drawn)
CCOC(=O)c1c(C)nc2ccc(C)cn12
COc1ccc(N=c2ssnc2Cl)cc1
CC(C)CNC(=O)CSc1ccc(Cl)cc1
COc1ccc(OC)c(NC(=O)NNC(=O)CCCOc2ccc(Cl)cc2C)c1
CCOc1cccc2cc(C(N)=O)c(=NCc3ccccc3)oc12
CCC(=O)Nc1ccc2c(c1)nc(CN1CCCCC1)n2C
Cc1cc(C)nc(N(C#N)CC(=O)N2CCC(C(N)=O)CC2)n1
O=C(O)C1CCCNC1 (stereo not drawn)
O=[N+]([O-])c1ccc(C(=Nc2cccc3ccccc23)N2CCOCC2)cc1
CCCCCC/C(C)=C1/SC(=S)NC1=O
CN(C1CCCC1)C1CCN(C(=O)CNC(=O)/C=C/c2ccccc2)CC1
O=C(N/N=C/C(Cl)=C/c1ccccc1)c1cnccn1
O=C(COC(=O)c1ccc[nH]c1=O)NC1CCCCCC1
CC(=O)Nc1ccc2c(c1)OCCO2
COc1cc(NC(=O)c2cc3nc(-c4ccccc4)cc(-c4ccccc4)n3n2)cc(OC)c1OC
Cc1cc(=O)[nH]c(SCC(=O)C23CC4CC(CC(C4)C2)C3)c1C#N
Cc1nn2c(C(F)(F)F)cc(-c3ccc(Cl)cc3)nc2c1C(=O)N1CCOCC1
CCN(CC)S(=O)(=O)c1ccc(C(=O)Nc2c3c(nn2C(C)(C)C)CS(=O)(=O)C3)cc1
C=CCOc1c(Br)cc(CNc2nccs2)cc1OC
COc1ccc(-n2c(SCC(N)=O)nc3sc4c(c3c2=O)CCN(C)C4)cc1
NC(=O)c1ccc2nc(NC(=O)c3ccc(N)cc3)sc2c1
CCn1c(C)nc2cc(S(=O)(=O)C(F)(F)C(F)C(F)(F)F)ccc21 (stereo not drawn)
Cn1c(CO)cnc1SCc1ccc(F)cc1
CCn1c2ccccc2c2cc(CNCc3ccc(OC)cc3OC)ccc21
O=C(O)c1cc(-c2ccc(N3CCOCC3)cc2)nn1-c1ccccc1Cl
CCc1nc(N)nc(N)c1-c1ccc(Cl)cc1
COc1cc(/C=C2/C(=O)ON=C2C)ccc1OCc1cccc(F)c1
CCC1CCCCN1C(=O)CCn1ccnc1 (stereo not drawn)
COC(=O)C1=C(C)Nc2c(c(=O)n(C)c(=O)n2C)C1c1cccnc1 (stereo not drawn)
CCc1c(C#N)c(N)nc(SCC(=O)OCc2ccccc2)c1C#N
Cc1nc(SCC(=O)N2CC(=O)Nc3ccccc32)c2c(C)c(C)sc2n1
COn1c(SCc2ccc(C)cc2C)nc2ccccc2c1=O
C=C(C)Cn1c(-c2ccncc2)n[nH]c1=S
O=C1c2ccccc2C(=O)N1CCN1CCCCC1
